TDP1 block: TDP1 (human) enzyme inhibition | Q9NUW8 | recombinant TDP1, AlphaScreen DNA substrate cleavage | Potency, µM (titrated, usually from 130 µM), inactives show at the top dose activity change, negative = inhibition, usual class: inhibitors | 0.28% of 350,000 active; also: nearly all actives have a fitted effect of over 40% in size
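Steps: enzyme plus compound, 15 min RT; add biotin/phosphotyrosine-FITC oligonucleotide (15 nM final), react 5 min; add donor/acceptor beads (10 ug/ml final), 10 min; read AlphaScreen. Tdp1 at 1 nM final.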
DT40 TDP1 no CPT: qHTS for Inhibitors of human tyrosyl-DNA phosphodiesterase 1 (TDP1): qHTS in cells in absence of CPT; DT40 Tdp1-/- hTDP1 cells, no CPT, ATP luminescence, 48 h; Potency, µM (titrated, usually from 46.2 µM), without a hit: at the top dose activity change, negative = growth inhibition, hits mostly inhibitors; 15% of 420,000 active; also: nearly all actives have a fitted effect of over 55% in size
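No-CPT arm: Tdp1-/-;hTDP1 DT40 cells (400/well) plus compounds, incubated ≥48 hr at 37 °C. Readout CellTiter-Glo luminescence.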
PLK1 PBD inh: inhibitors of human PLK1 polo-box domain binding; Plk1 PBD binding of FITC phosphopeptide, fluorescence polarization; Potency, µM, for inactives: max response, negative = inhibition, hits mostly inhibitors; AID 720504; 2.8% of 360,000 active; P53350; also: series mostly up to about 57 µM; nearly all actives have a fitted effect of over 65% in size
TDP1 cell CPT: DT40-hTDP1 cell growth loss with CPT | chicken DT40 Tdp1-/-;hTDP1 cells + 20 nM CPT, ATP luminescence, 48 h | 12% of 420,000 active | Potency, µM (series often up to 46.2 µM), without a hit: top-dose activity change, negative = growth inhibition, most hits filed as inhibitors | AID 686979; also: nearly all actives have a fitted effect of over 55% in size
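Cell growth measured by CellTiter-Glo luminescence after a minimum 48 h, 37 C compound exposure with 20 nM CPT in Tdp1-knockout DT40 cells stably expressing hTDP1, seeded 400/well; qHTS titration format.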
VDR inhibitor: blocks the human vitamin D receptor; P11473; VDR-SRC2-3 peptide fluorescence polarization, 2 h; Potency, µM, inactives show max response, negative = inhibition, usual class: inhibitors; 0.93% of 400,000 active
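Reagent solutions, kept cold and dark, are dispensed first; compounds are then pinned in at 23 nl, plates briefly spun, and incubated 2 h at ambient temperature. Inhibition of VDR–SRC2-3 peptide binding is read by fluorescence polarization.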
GCN5L2 inh: GCN5L2 (KAT2A) acetyltransferase inhibition; Q92830; GCN5L2 HAT assay, ThioGlo1 CoA-SH fluorescence; Potency, µM (highest dose often 58.9 µM), inactives show at the highest dose activity change, negative = inhibition, most hits filed as inhibitors; 0.21% of 390,000 active; AID 504327
Target sequence (Q92830 whole entry, looked up): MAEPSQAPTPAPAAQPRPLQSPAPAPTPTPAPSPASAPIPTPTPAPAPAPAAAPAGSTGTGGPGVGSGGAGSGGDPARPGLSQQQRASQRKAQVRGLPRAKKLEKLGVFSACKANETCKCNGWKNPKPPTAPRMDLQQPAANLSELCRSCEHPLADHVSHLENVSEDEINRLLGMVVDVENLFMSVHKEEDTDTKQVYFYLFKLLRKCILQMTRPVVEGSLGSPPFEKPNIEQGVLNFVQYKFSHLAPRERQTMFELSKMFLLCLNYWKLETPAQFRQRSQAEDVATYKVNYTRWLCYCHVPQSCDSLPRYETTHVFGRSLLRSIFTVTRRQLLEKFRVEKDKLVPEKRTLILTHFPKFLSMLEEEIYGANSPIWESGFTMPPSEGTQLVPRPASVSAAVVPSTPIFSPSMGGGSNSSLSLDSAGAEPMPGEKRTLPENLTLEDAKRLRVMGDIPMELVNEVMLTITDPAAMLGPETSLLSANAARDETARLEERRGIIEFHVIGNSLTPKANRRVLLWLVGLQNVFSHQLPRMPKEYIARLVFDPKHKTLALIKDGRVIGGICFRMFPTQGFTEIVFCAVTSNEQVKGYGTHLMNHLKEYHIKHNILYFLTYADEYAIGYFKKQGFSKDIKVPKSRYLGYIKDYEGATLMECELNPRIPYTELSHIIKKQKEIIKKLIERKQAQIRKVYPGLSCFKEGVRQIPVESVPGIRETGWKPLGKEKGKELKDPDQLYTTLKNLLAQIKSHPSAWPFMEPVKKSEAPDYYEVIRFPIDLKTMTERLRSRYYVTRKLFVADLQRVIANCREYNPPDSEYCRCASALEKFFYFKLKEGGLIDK
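GCN5L2 (20 nM) in 50mM HEPES pH 7.5, 0.1mM EDTA, 0.01% Tween-20 preincubated 15 min with compounds at room temperature. Reaction started with H3(1-25) 75uM, acetyl-CoA 70uM, ThioGlo1 50uM; CoA-thiol fluorescence (Ex340/Em540) read at 0 and 20 min.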
Active calls of the source: *; ? = inconclusive; nt = no result shown; [ ] = dose if it differs, or a comment. In the library only some 18% were active in any assay of this set; here they are far more common. Calls follow the shape of the dose curve; as a rule, active = well fitted curve in the direction sought with a large enough effect; inconclusive = small, poorly fitted or top-dose-only effect, or another doubt; inactive = no such curve, though single readings can be large; an effect the other way counts as inactive or inconclusive. % is scaled to controls: 0 for no effect and ±100 for the full control effect; potency is read from the fitted curve at half-maximal effect.

SMILES	TDP1 block	DT40 TDP1 no CPT	PLK1 PBD inh	TDP1 cell CPT	VDR inhibitor	GCN5L2 inh
O=C(Cn1ncc2c(=O)oc3ccccc3c21)N1CCN(c2ccccn2)CC1	6%	-16%	-6%	1%	-14%	-8%
CCOc1cccc(-c2c(C(=O)N/N=C/c3ccoc3)nnn2-c2nonc2N)c1	3%	-23%	30µM*	?	?	1%
CN(Cc1ccccc1)C(=O)c1cc(-c2cccc(Cl)c2)on1	-8%	?	nt	23µM*	-12%	-8%
CCc1ccc(NC(=O)CCc2nnc3ccc(N4CCC5(CC4)OCCO5)nn23)cc1	11%	3%	-15%	-12%	-8%	-8%
CCCC(=O)Oc1c(Sc2ccc(Cl)cc2)c(C)nn1-c1ccccc1	9%	21µM*	nt	21µM*	50µM*	-7%
C/C(CC(C)C)=N\NS(=O)(=O)c1ccc(C)c([N+](=O)[O-])c1	10%	-3%	30µM*	-10%	-21%	-4%
O=C(NCc1ccncc1)C1Cc2c(-c3ccccc3Oc3ccccc3)ccnc2O1 (stereo not given)	nt	16µM*	-10%	13µM*	nt	nt
Cc1cc(C)c2sc(N3CCN(C(=O)c4ccc(N(C)C)cc4)CC3)nc2c1	8%	15µM*	nt	?	7%	?
CCCc1cc(=O)[nH]c(SCC(=O)N2N=C(c3ccc(Cl)cc3)CC2c2ccco2)n1 (stereo not given)	-2%	?	?	?	11%	-11%
Cc1c2cnn(-c3ccccc3)c(=O)c2c(C)n1CC(=O)N1CCN(c2ccc(F)cc2)CC1	3%	15µM*	nt	21µM*	-3%	0%
Cn1c(=O)c(=O)n(C)c2cc(NS(=O)(=O)c3ccc(Br)cc3)c(Cl)cc21	8%	?	nt	-26%	0%	-5%
CCc1ccc2c(CN3CCN(Cc4ccccc4)CC3)cc(=O)oc2c1	1%	?	-8%	-23%	5%	0%
O=C1c2[nH]nc(-c3ccc(Br)cc3)c2C(c2cccc(O)c2)N1c1ccc(Cl)cc1 (stereo not given)	5%	23µM*	nt	?	-16%	-8%
CC(NC(=O)c1cccnc1)c1nnc2n1CCN(Cc1ccc(F)cc1F)CC2 (stereo not given)	nt	-18%	nt	24%[9.04 µM]	nt	nt
Cc1ccc(OCc2nc(C#N)c(N3CCN(Cc4ccccc4)CC3)o2)cc1	3%	?	27µM*	18µM*	9%	-22%
CCOC(=O)N1CCN(C(=O)c2ccc3c(c2)N=C(CC)c2cc(C)ccc2S3)CC1	6%	10µM*	-15%	16µM*	-6%	-5%
CCn1cc([N+](=O)[O-])c(C(=O)Nc2c(C)nn(Cc3c(F)c(F)c(F)c(F)c3F)c2C)n1	4%	-30%	1%	?	2%	0%
CCOC(=O)C1CCN(C(=O)COC(=O)/C=C/c2cccc(OC)c2OC)CC1	-1%	-16%	1%	3%	9%	-4%
CCOc1ccc(CNc2nc3nc(C)c(Cc4ccccc4)c(=O)n3[nH]2)cc1	-2%	-20%	nt	-19%	18%	-3%
C/C(=N\NC(=O)c1ccncc1)c1cccc(NC(=O)c2ccc(C(C)(C)C)cc2)c1	0%	16µM*	1%	16µM*	9%	?
CCS(=O)(=O)NCCc1sc2nc(-c3ccc(OC)cc3)nn2c1C	0%	21µM*	nt	?	2%	-8%
COc1ccccc1C1NC(=O)NC(C)=C1C(=O)OCC1CCCCC1 (stereo not given)	nt	?	-15%	-26%	nt	nt
Cc1cccc2sc(N(CCCN(C)C)C(=O)c3ccc4ncsc4c3)nc12	5%	?	-6%	?	6%	-2%
Cc1ncc2c(c1CNS(=O)(=O)N(C)C)CCN(C(=O)c1[nH]c3ccc(Cl)cc3c1C)C2	nt	?	nt	-5%[9.04 µM]	nt	nt
O=C(c1ccc2c(c1)N(Cc1ccccc1)C(=O)c1ccccc1S2(=O)=O)N1CCN(Cc2ccccc2)CC1	1%	7.3µM*	nt	10µM*	-18%	-10%
SMILES	TDP1 block	DT40 TDP1 no CPT	PLK1 PBD inh	TDP1 cell CPT	VDR inhibitor	GCN5L2 inh
Cc1ccc(-c2cc3nn(-c4ccccc4)c(N)c3c(=O)o2)cc1	2%	21µM*	-8%	?	-12%	-2%
Cc1cc(/C=N/n2cnnc2)c(C)n1-c1ccc(OCc2ccc(Cl)cc2Cl)cc1	10%	5.8µM*	-6%	7.3µM*	2%	-7%
O=[N+]([O-])c1ccc(OC(F)F)c(/C=N/n2cnnc2)c1	-3%	6.5µM*	0%	5.8µM*	8%	0%
CCCn1c2ccccc2c2cnn(CC(=O)NC3CCCCC3C)c(=O)c21 (stereo not given)	2%	18µM*	-2%	?	3%	-3%
Cc1ccc(OCC(=O)N/N=C\c2c(C)[nH]n(-c3ccccc3)c2=O)c([N+](=O)[O-])c1	9%	4.1µM*	-8%	3.7µM*	5%	-5%
CCOc1ccc(CCNC(=O)CCCn2c(=O)c3cccn3c3ccccc32)cc1	3%	23µM*	nt	18µM*	-3%	-6%
CC(=O)Nc1nc(-c2ccc3c(c2)CCN3C(=O)C2CC2)c(C)s1	nt	1.3µM*	-21%	1.5µM*	16%	-7%
CC#CC(=O)Nc1cc2c(Nc3ccc(F)c(Cl)c3)ncnc2cn1	11%	nt	nt	nt	2%	-22%
C=CCn1c(SCC(=O)c2ccc(O)c(O)c2)nnc1-c1ccc(OC)cc1	nt	16µM*	-18%	21µM*	-7%	?
Cc1ccccc1-c1n[nH]c(=S)n1/N=C/c1c(C)nn(-c2ccccc2)c1C	-1%	-1%	-20%	-2%	-8%	3%
CCCNC(=O)c1ccc2nc(-c3ccccc3)c(-c3ccccc3)nc2c1	0%	23µM*	?	?	-12%	-11%
CCCCNC(=O)N(O)C1N(CCCC)C(=O)N(CC(=O)OC)C1(C)C (stereo not given)	-7%[56.1 µM]	0%	-3%	7%	-5%	-7%
N#C[C@H](Cc1ccc(O)cc1)c1ccc(O)cc1	11%	?	nt	-12%	0%	-13%
O=c1c(Br)c(N2CCCC2)cnn1-c1ccccc1	4%	-4%	-1%	-3%	?	0%
Cc1ccc(C2(C)NC(=O)N(CC(=O)Nc3cc(S(=O)(=O)N4CCOCC4)ccc3OC(C)C)C2=O)cc1 (stereo not given)	nt	?	3%	?	-3%	nt
